# Compound activity: PubChem, National Center for Advancing Translational Sciences (NCATS)
# TDP1 block: TDP1 (human) enzyme inhibition; Q9NUW8; recombinant TDP1, AlphaScreen DNA substrate cleavage; Potency, µM (highest dose often 130 µM), for inactives: at the top dose activity change, negative = inhibition, usual class: inhibitors; hit rate 0.28% among 350,000; also: nearly all actives have a fitted effect of over 40% in size
# Target sequence (Q9NUW8 whole entry, looked up): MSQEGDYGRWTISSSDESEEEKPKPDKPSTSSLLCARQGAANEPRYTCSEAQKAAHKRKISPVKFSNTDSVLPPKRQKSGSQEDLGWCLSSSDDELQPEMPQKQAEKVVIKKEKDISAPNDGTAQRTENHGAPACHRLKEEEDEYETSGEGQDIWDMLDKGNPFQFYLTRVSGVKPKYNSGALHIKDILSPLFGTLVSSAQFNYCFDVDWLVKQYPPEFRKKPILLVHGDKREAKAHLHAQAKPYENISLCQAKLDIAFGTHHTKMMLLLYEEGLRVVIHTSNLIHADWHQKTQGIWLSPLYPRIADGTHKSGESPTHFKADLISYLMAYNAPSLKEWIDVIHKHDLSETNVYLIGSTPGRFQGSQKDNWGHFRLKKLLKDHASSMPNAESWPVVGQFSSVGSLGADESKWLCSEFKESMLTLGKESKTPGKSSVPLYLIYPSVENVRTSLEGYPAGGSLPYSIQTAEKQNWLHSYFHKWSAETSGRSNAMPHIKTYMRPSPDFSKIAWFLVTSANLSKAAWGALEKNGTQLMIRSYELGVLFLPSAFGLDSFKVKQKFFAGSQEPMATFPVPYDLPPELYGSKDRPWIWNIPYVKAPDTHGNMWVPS
#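 Steps: enzyme plus compound, 15 min RT; add biotin/phosphotyrosine-FITC oligonucleotide (15 nM final), react 5 min; add donor/acceptor beads (10 ug/ml final), 10 min; read AlphaScreen. Tdp1 at 1 nM final.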
# RORgamma inh: blocks mouse ROR gamma transcriptional activity; AID 2551; Drosophila S2 Gal4-RORgamma UAS-luciferase reporter, 20 h; hit rate 5.4% among 310,000; P51450; Potency, µM (series often up to 53.6 µM), for the others: top-dose activity change, negative = inhibition, actives largely listed as inhibitors; also: nearly all actives have a fitted effect of over 60% in size
#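 Read-out: Photinus luciferase luminescence; inhibitors lower reporter signal. Insect Schneider cells with Gal4-ROR gamma fusion under metallothionein promoter, UAS reporter; 700 uM final copper sulfate induction, 20 hr, ambient temperature.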
# DT40 TDP1 no CPT: qHTS for Inhibitors of human tyrosyl-DNA phosphodiesterase 1 (TDP1): qHTS in cells in absence of CPT; DT40 Tdp1-/- hTDP1 cells, no CPT, ATP luminescence, 48 h; Potency, µM (titrated, usually from 46.2 µM), inactives show at the top dose activity change, negative = growth inhibition, usual class: inhibitors; hit rate 15% among 420,000; AID 686978, 2013; also: nearly all actives have a fitted effect of over 55% in size
#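 DT40 Tdp1-/-;hTDP1 cells, no CPT (DMSO vehicle only), 400 cells/well; compounds pin-transferred; ≥48 hr, 37 °C; CellTiter-Glo 30 min RT dark, luminescence read.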
# VP16 counter: counter-screen for ROR gamma inhibitors: Gal4-VP16 reporter | Drosophila S2 Gal4-VP16 UAS-luciferase, luminescence, 20 h | Potency, µM (titrated, usually from 53.6 µM), inactives show at the top dose activity, negative = inhibition, hits mostly inhibitors | hit rate 3.5% among 310,000;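 also: Gal4-VP16 expression switched on by copper sulfate through the metallothionein promoter; nearly all actives have a fitted effect of over 50% in size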
# DT40 TDP1 CPT: growth inhibition of DT40 Tdp1-/-;hTDP1 cells with camptothecin (screen for TDP1 inhibitors); hit rate 12% among 420,000; chicken DT40 Tdp1-/-;hTDP1 cells + 20 nM CPT, ATP luminescence, 48 h; AID 686979; Potency, µM (doses to about 46.2 µM), without a hit: at the top dose activity change, negative = growth inhibition, most hits filed as inhibitors; also: nearly all actives have a fitted effect of over 55% in size
#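 Chicken DT40 Tdp1-/- cells complemented with human TDP1, 400 cells/well, exposed to compounds plus 20 nM camptothecin for at least 48 h at 37 C; viability read as ATP content by CellTiter-Glo luminescence.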
# * = called active by the depositor; ? = inconclusive; . = no result shown; [ ] = another dose, or the depositor's remark. Only some compounds are listed: those with a hit (about 19% of all), similar ones and a draw of the others. Calls follow the shape of the dose curve; as a rule, active = well fitted curve in the direction sought with a large enough effect; inconclusive = small, poorly fitted or top-dose-only effect, or another doubt; inactive = no such curve, though single readings can be large; an effect the other way counts as inactive or inconclusive. % is scaled to controls: 0 for no effect and ±100 for the full control effect; potency is read from the fitted curve at half-maximal effect.
SMILES,TDP1 block,RORgamma inh,DT40 TDP1 no CPT,VP16 counter,DT40 TDP1 CPT
CCOc1ccc(CN2CCc3nc(N4CCN(c5ccccn5)CC4)ncc3C2)cc1OC,-6%,.,23µM*,.,23µM*
N#C/C(C(=O)Nc1ccc(Cl)cc1)=C(/S)Nc1ccccc1,.,?,12µM*,?,15µM*
CCOc1ccc(-n2nc3ccc(N)cc3n2)cc1,.,-38%,?,-27%,-18%
O=S(=O)(NC(=S)c1ccccc1)c1ccccc1,.,.,-24%,.,10%
O=C(NCCCN1CCN(Cc2ccccc2Cl)CC1)Nc1ccccc1,12%,6%,-28%,-7%,-21%
CSCCC(NC(=O)c1ccccc1)C(=O)NC1CCCC1 (stereo unspecified),-8%,41%,-5%,-15%,1%
CCOC(=O)c1n[nH]n2c1nc(=S)c1ccccc12,.,6.3µM*,-20%,?,-14%
CC1Cc2ccccc2N1C(=O)CSc1nnc(-c2ccc(S(=O)(=O)N3CCCC3)cc2)o1 (stereo unspecified),-3%,-3%,16µM*,1%,?
Cc1cc(C)c(NC(=O)CN2C(=O)C3(SCC(=O)N3c3ccc(F)cc3)c3ccccc32)c(C)c1 (stereo unspecified),0%,.,?,.,?
Cc1cc(C)n(-c2ccc(C(=O)Nc3cccnc3Cl)cc2)n1,2%,?,?,7%,?
O=C(NC1CCCC1)c1ccc(CSc2nc3ccncc3n2Cc2ccc(F)cc2)cc1,5%,29%,16µM*,-16%,?
CC1(C)CC(=O)C(N=Nc2ccc(-c3ccccc3)cc2)=C(O)C1,2%,15%,3%,?,-3%
O=C(C[n+]1ccccc1Cl)c1ccccc1,.,.,-26%,.,-8%
O=Cc1s/c(=N\S(=O)(=O)c2ccccc2)n(CCCCl)c1Cl,6%,5µM*,0.73µM*,?,0.52µM*
O=C(NCCN1CCOCC1)NC1(C(F)(F)F)Oc2ccc(Cl)cc2O1 (stereo unspecified),2%,0.32µM*,13µM*,?,?
O=C(N/N=C/c1ccc2c(c1)OCO2)c1ccc(COc2cccc3cccnc23)cc1,3%,-29%,26µM*,-17%,?
COc1ccc(CCN(C)CCCC(C#N)(c2cc(OC)c(OC)c(OC)c2)C(C)C)cc1OC (stereo unspecified),-3%,-12%,21µM*,-16%,?
CCOC(=O)c1ccc(NC(=O)CSc2nnc(NC(=O)c3ccc(S(=O)(=O)N4CCOCC4)cc3)s2)cc1,6%,-1%,-5%,0%,?
CC(C)(C)NS(=O)(=O)c1ccc(NC(=O)c2cc(-c3ccccc3)nc3ccccc23)cc1,0%,30%,0%,-16%,?
Cc1cccc(NC(=S)NNc2cccc(Cl)c2)c1,-5%[0.0935 µM],2µM*,18µM*,?,16µM*
CC(c1ccccc1)n1cc(C(=O)NCc2ccncc2)nn1 (stereo unspecified),4%,-8%,0%,-10%,20%
CCCc1cc(NCCCN2CCOCC2)n2c(nc3ccccc32)c1C#N,-1%,22%,21µM*,-16%,16µM*
Nc1nc(SCC(=O)Nc2cccc(S(=O)(=O)N3CCCCCC3)c2)n[nH]1,0%,31%,-10%,-2%,-24%
Cc1cc(N2CCCCC2)nc2ccc(NC(=O)CCC(=O)NCCC(C)C)cc12,1%,22%,-27%,-2%,-30%
COCc1nnc(NC(=O)CSCc2ccccc2)s1,6%,11µM*,5%,-17%,-1%
COc1cccc(N2CCN(C(=O)c3cc4c(=O)n(Cc5ccco5)ccc4nc3C)CC2)c1,11%,.,16µM*,.,16µM*
